In PubChem BioAssay (NCATS):
“And” between values parts separate entries of the source, which are not always exact repeats. Equal values may be shown once. Results filed as inconclusive are left out. The source made the active and inactive calls. The call rests on the fitted dose curve; in most records, active means well fitted inhibition curve with a large enough effect; inconclusive means small, poorly fitted or top-dose-only effect; inactive means flat fitted curve, though single readings scatter.

Legend:
CRL-7250 = normal cell line; test: Cytotoxic Profiling of Annotated Libraries Using Quantitative High-Throughput Screening (AID 1296008); settings: Five cell lines viability, CellTiter-Glo ATP luminescence, 48-72 h; max response: stronger effect = lower value; on max response: on the % scale 0 is the no-effect control and ±100 the full control effect
Method in brief: (§1)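 Compounds were pin-transferred onto cells and incubated 48 or 72 hr at 37 degree Celsius, 95% humidity. CellTiter-Glo was added, plates sat 10 min at room temperature, then ATP-coupled luminescence was imaged as the viability read-out.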

HaCat = test: as above; settings: Five cell lines viability, CellTiter-Glo ATP luminescence, 48-72 h; max response: stronger effect = lower value
Method in brief: as §1

FAB9 = test: qHTS profiling for inhibitors of Plasmodium falciparum proliferation (AID 504749); settings: P. falciparum in erythrocytes, SYBR Green DNA, 72 h; series mostly up to 28.7 µM
Method in brief: (§2)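 Quantitative HTS: compounds pinned into medium, infected erythrocytes added (0.3% parasitemia, 2.5% hematocrit), 72 h culture at 37 C under 5% CO2. Saponin/Triton lysis with SYBR Green I, overnight RT, then fluorescence read.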

GB4 = test: as above; settings: P. falciparum in erythrocytes, SYBR Green DNA, 72 h; series mostly up to 28.7 µM
Method in brief: as §2

HB3 = test: as above; settings: P. falciparum in erythrocytes, SYBR Green DNA, 72 h; series mostly up to 28.7 µM
Method in brief: as §2

ICS = test: as above; settings: P. falciparum in erythrocytes, SYBR Green DNA, 72 h; series mostly up to 28.7 µM
Method in brief: as §2

JCK = test: as above; settings: P. falciparum in erythrocytes, SYBR Green DNA, 72 h; series mostly up to 28.7 µM
Method in brief: as §2

N140 = test: as above; settings: P. falciparum in erythrocytes, SYBR Green DNA, 72 h; series mostly up to 28.7 µM
Method in brief: as §2

P93_24 = test: as above; settings: P. falciparum in erythrocytes, SYBR Green DNA, 72 h; series mostly up to 28.7 µM
Method in brief: as §2

P94_40 = test: as above; settings: P. falciparum in erythrocytes, SYBR Green DNA, 72 h; series mostly up to 28.7 µM
Method in brief: as §2

PAD = test: as above; settings: P. falciparum in erythrocytes, SYBR Green DNA, 72 h; series mostly up to 28.7 µM
Method in brief: as §2

PC15 = test: as above; settings: P. falciparum in erythrocytes, SYBR Green DNA, 72 h; series mostly up to 28.7 µM
Method in brief: as §2

PC26 = test: as above; settings: P. falciparum in erythrocytes, SYBR Green DNA, 72 h; series mostly up to 28.7 µM
Method in brief: as §2

PC49 = test: as above; settings: P. falciparum in erythrocytes, SYBR Green DNA, 72 h; series mostly up to 28.7 µM
Method in brief: as §2

SC27B = test: as above; settings: P. falciparum in erythrocytes, SYBR Green DNA, 72 h; series mostly up to 28.7 µM
Method in brief: as §2

TAB109 = test: as above; settings: P. falciparum in erythrocytes, SYBR Green DNA, 72 h; series mostly up to 28.7 µM
Method in brief: as §2

TAB113 = test: as above; settings: P. falciparum in erythrocytes, SYBR Green DNA, 72 h; series mostly up to 28.7 µM
Method in brief: as §2

TAB165 = test: as above; settings: P. falciparum in erythrocytes, SYBR Green DNA, 72 h; series mostly up to 28.7 µM
Method in brief: as §2

W2 = test: as above; settings: P. falciparum in erythrocytes, SYBR Green DNA, 72 h; series mostly up to 28.7 µM
Method in brief: as §2

HEK293 = test: Cytotoxic Profiling of Annotated Libraries Using Quantitative High-Throughput Screening (AID 1296008); settings: Five cell lines viability, CellTiter-Glo ATP luminescence, 48-72 h; max response: stronger effect = lower value; on max response: on the % scale 0 is the no-effect control and ±100 the full control effect
Method in brief: as §1
Further: nearly all actives have a fitted effect of over 60% in size.
Potency means the concentration at half of the fitted maximal effect.

O=C(NCCCCN1CCOCC1)c1cc2ccccc2o1
inactive: max response (CRL-7250) -1.43% | outcome (HaCat)

O=C1C(CCC(O)c2ccc(F)cc2)C(c2ccc(O)cc2)N1c1ccc(F)cc1 (stereo unspecified)
inactive: outcome (FAB9) | Potency (GB4) | Potency (HB3) | Potency (ICS) | outcome (JCK) | Potency (N140) | Potency (P93_24) | Potency (P94_40) | Potency (PAD) | outcome (PC15) | Potency (PC26) | outcome (PC49) | Potency (SC27B) | Potency (TAB109) | Potency (TAB113) | Potency (TAB165) | Potency (W2) | max response (CRL-7250) -5.06% | outcome (HEK293) | max response (HaCat) 3.02%

O=[N+]([O-])c1ccc(Nc2ccccc2-c2ccccc2)c2nonc12
inactive: max response (CRL-7250) -7.85% | outcome (HaCat)

Cc1cc2nc3c(=O)[nH]c(=O)nc-3n(CC(O)C(O)C(O)CO)c2cc1C (stereo unspecified)
inactive: outcome (FAB9) | Potency (HB3) | Potency (ICS) | outcome (JCK) | Potency (N140) | Potency (P93_24) | Potency (P94_40) | Potency (PAD) | outcome (PC15) | Potency (PC26) | outcome (PC49) | Potency (SC27B) | Potency (TAB109) | Potency (TAB113) | Potency (TAB165) | outcome (CRL-7250) | max response (HEK293) -3.68% | outcome (HaCat)

COc1ccnc(CS(=O)c2nc3ccc(OC(F)F)cc3[nH]2)c1OC (stereo unspecified)
inactive: outcome (FAB9) | Potency (GB4) | Potency (HB3) | Potency (ICS) | outcome (JCK) | Potency (N140) | Potency (P93_24) | Potency (P94_40) | Potency (PAD) | outcome (PC15) | outcome (PC49) | Potency (SC27B) | Potency (TAB109) | Potency (TAB113) | Potency (TAB165) | Potency (W2) | max response (CRL-7250) 3.58% | outcome (HEK293) | max response (HaCat) -12.5% | outcome (HaCat)

CCC(=O)OCC(=O)[C@@]1(OC(=O)CC)[C@@H](C)C[C@@H]2[C@H]3CCC4=CC(=O)C=C[C@]4(C)[C@@]3(F)[C@@H](O)C[C@@]21C
inactive: max response (CRL-7250) -3.82% | max response (HaCat) -0.0521%

COc1c(C)c2c(c(O)c1CC=C(C)CCC(=O)OCCN1CCOCC1)C(=O)OC2
active: Potency (GB4) 6.75 µM | Potency (ICS) 7.94 µM | Potency (N140) 8.91 µM | Potency (P93_24) 7.08 µM | Potency (P94_40) 7.94 µM | Potency (PAD) 11.2 µM | Potency (SC27B) 5.01 µM | Potency (TAB109) 7.08 µM | Potency (TAB113) 5.01 µM | Potency (TAB165) 5.01 µM | Potency (W2) 6.01 µM | Potency (CRL-7250) 3.32 µM | Potency (HEK293) 3.72 µM
inactive: outcome (FAB9) | outcome (PC15) | outcome (PC49) | max response (HaCat) -7.64%

CC(C)Oc1cc(Nc2nc(N[C@@H](C)c3ccc(F)cn3)ncc2Cl)[nH]n1
active: Potency (CRL-7250) 2.64 µM
inactive: max response (HaCat) -29.2%

COc1ccc2c(c1)CC[C@H]1[C@@H]2CC[C@]2(C)[C@@H](NCCCCCCN3C(=O)C=CC3=O)CC[C@H]12
inactive: max response (CRL-7250) -3.42% | max response (HaCat) 1.55%

CC(C)CN(C[C@@H](O)[C@H](Cc1ccccc1)NC(=O)O[C@H]1CO[C@H]2OCC[C@H]21)S(=O)(=O)c1ccc(N)cc1
inactive: outcome (FAB9) | Potency (GB4) | Potency (HB3) | outcome (JCK) | Potency (P93_24) | Potency (P94_40) | outcome (PC15) | Potency (PC26) | outcome (PC49) | Potency (SC27B) | Potency (TAB109) | Potency (TAB113) | Potency (TAB165) | max response (CRL-7250) -22% | max response (HEK293) -18.9% | max response (HaCat) -16.8%

Cc1csc(-c2nnc(Nc3ccc(Oc4ncccc4-c4ccnc(N)n4)cc3)c3ccccc23)c1
inactive: max response (CRL-7250) -3.89% and -3.06%
active: Potency (HaCat) 0.148 µM

Cc1ccc(S(=O)(=O)OCC(=O)Nc2ccc(C(=O)O)c(O)c2)cc1
inactive: max response (CRL-7250) -2.75% | outcome (HaCat)

CN(C)CCOc1ccc(C(=C(CCCl)c2ccccc2)c2ccccc2)cc1
inactive: max response (CRL-7250) -7.14% | max response (HaCat) -3.54%

CCCCn1c(=O)n(Cc2ccccc2F)c(=O)c2[nH]c(Cc3ccc(NC(C)=O)cc3)nc21
inactive: max response (CRL-7250) -20% and 4.17% | max response (HEK293) -5.59% and -2.73% | max response (HaCat) -7.85% | outcome (HaCat)
